About 2,000 (36%) of roughly 5,500 compounds were called active. Roughly 18% stayed inconclusive and do not appear here. Cut-off read from the data, not from the text of the source: active = normalized growth mostly below about 0.91 (no sharp cut-off); inconclusive = no clear call, values can overlap the other calls; inactive = mostly above about 0.92. This is one part of the list.
Test: chemical genetic growth profiling, strain panel (AID 1159580);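 note: tested at 20 µM; growth read once vehicle control cultures reached saturation at 30 °C; 1 = growth at the plate median or of vehicle wells; lower values mean less growth of the strain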
Conditions: S. cerevisiae deletion strains, growth OD

Measured: normalized growth

O=C(c1ccccc1)c1cc2c(cc1Br)OCCO2
active: locus YAL013W, strain DEP1, stronger effect = lower value 0.908 | locus YDL101C, strain DUN1, stronger effect = lower value 0.897 | locus YEL061C, strain CIN8, stronger effect = lower value 0.904 | locus YGR078C, strain PAC10, stronger effect = lower value 0.922 | locus YHR030C, strain SLT2, stronger effect = lower value 0.304 | locus YJR043C, strain POL32, stronger effect = lower value 0.906 | locus YKL190W, strain CNB1, stronger effect = lower value 0.845 | locus YLR039C, strain RIC1, stronger effect = lower value 0.486 | locus YLR085C, strain ARP6, stronger effect = lower value 0.419 | locus YLR262C, strain YPT6, stronger effect = lower value 0.524 | locus YML094W, strain GIM5, stronger effect = lower value 0.852 | locus YNL153C, strain GIM3, stronger effect = lower value 0.91 | locus YNL298W, strain CLA4 (second series), stronger effect = lower value 0.7 | locus YNR030W, strain Alg12, stronger effect = lower value 0.811 | locus YPL241C, strain CIN2, stronger effect = lower value 0.823 | locus YPR135W, strain CTF4, stronger effect = lower value 0.445
inactive: locus YBR229C, strain ROT2, stronger effect = lower value 0.953 | locus YDL134C, strain PPH21, stronger effect = lower value 0.942 | locus YDR150W, strain NUM1, stronger effect = lower value 0.927 | locus YHR087W, strain rtc3, stronger effect = lower value 0.989 | locus YJR075W, strain HOC1, stronger effect = lower value 0.93 | locus YLR058C, strain SHM2 (second series), stronger effect = lower value 0.956 | locus YMR219W, strain ESC1, stronger effect = lower value 0.952 | locus YMR263W, strain SAP30, stronger effect = lower value 0.921 | locus YNL322C, strain KRE1, stronger effect = lower value 0.955 | locus YPL055C, strain LGE1, stronger effect = lower value 0.845

From PubChem BioAssay AID1159580 (chemical genetic matrix, 2015)
